Assay outcomes: PubChem BioAssay, several laboratories
ROMK mod = human ROMK K+ channel modulation, primary screen | P48048 | Tet-inducible ROMK, thallium flux fluorescence; actives lie on both sides | B-score at 10 µM | actives 2% (n = 130,000);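 active = signal ratio slope over the read window, or its plate-corrected B-score, at least 3 SD from the plate mean, either direction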;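 note: B-score of the F/F0 ratio slope over 7 to 12 s after thallium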
Target sequence (P48048 whole entry, looked up): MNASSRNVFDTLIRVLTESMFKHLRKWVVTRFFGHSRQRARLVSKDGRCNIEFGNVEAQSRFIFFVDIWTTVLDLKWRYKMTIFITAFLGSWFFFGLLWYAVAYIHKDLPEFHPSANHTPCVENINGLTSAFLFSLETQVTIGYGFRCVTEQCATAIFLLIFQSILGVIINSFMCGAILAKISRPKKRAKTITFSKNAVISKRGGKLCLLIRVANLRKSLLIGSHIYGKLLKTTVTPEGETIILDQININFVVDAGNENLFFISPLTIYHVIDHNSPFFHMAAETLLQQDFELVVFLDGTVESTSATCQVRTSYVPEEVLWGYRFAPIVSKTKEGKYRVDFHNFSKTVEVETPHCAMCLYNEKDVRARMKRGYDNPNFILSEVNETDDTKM
HSV replic up = HSV replication enhancement; actives 0.005% (n = 220,000); AID 1956; maximum fold increase; HSV replication augmentation in cells, fold increase; in the data active = maximum fold increase above about 1.5; inconclusive = no clear call, values can overlap the other calls; tested in PC3 cells
Cl transport mod = modulators of human KCC2 chloride dependent transport. actives 2.2% (n = 190,000). KCC2 cells, thallium flux FluoZin-2 fluorescence. AID 1456. B-score of Tl+ flux slope (higher = more flux/activation; lower = inhibition) at 10 µM. Q9H2X9;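 active = thallium flux slope and its plate-corrected score both differing from the plate sample mean at a set confidence after two filtering rounds, in either direction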;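 note: slope of fluorescence scaled to starting intensity during 10 to 20 s after thallium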
Arbovirus anti = antivirals against arbovirus infection | arbovirus infection cell-based antiviral screen | inhibition, % at 10 µM | actives 0.37% (n = 200,000); in the data active = inhibition above about 30%
Measles CPE = protection of cells from measles virus | actives 1.5% (n = 140,000) | protection (pct of control), % at 4 µM | Measles virus-infected cells, CPE protection, absorbance; in the data active = protection mostly above about 24%, no sharp cut-off; inactive = mostly below about 26%
KCC2 secondary = KCC2 (human) modulation, secondary assay | shares compounds with Cl transport mod | HEK293-KCC2, thallium flux, FluoZin2 fluorescence; stronger effect = higher value | normalised thallium flux (F/F0 slope) at 10 µM | actives 15% (n = 3,700) | AID 1713;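 active = thallium flux slope above the same plate's solvent-only control mean plus 3 SD; inconclusive = the two replicate wells disagree; inactive = no significant difference from solvent-only control wells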
KCC2 bumet counter = thallium flux persisting under bumetanide in KCC2 cells, counter-screen secondary assay | shares compounds with Cl transport mod | HEK293-KCC2 + bumetanide/ouabain, thallium flux FluoZin2; stronger effect = higher value | normalized thallium flux at 10 µM | actives 49% (n = 3,700);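 active = thallium entry rate above the same plate's blocked-transporter control wells by more than 3 SD; inconclusive = the two repeat wells disagree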;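 note: raw slope of fluorescence over initial fluorescence between 10 and 20 s after thallium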
KCC2 sec2 = confirmation of human KCC2 transport modulators. shares compounds with Cl transport mod. HEK293-KCC2, thallium flux FluoZin2 fluorescence; actives lie on both sides; F/F0 rise rate, 10–20 s post-thallium. normalized thallium flux at 10 µM. actives 23% (n = 3,700);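 active = thallium flux slope more than 3 SD above or below the plate's solvent-only control mean, mostly below; inconclusive = the two repeat wells disagreed; inactive = no significant shift from solvent-only controls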
HEK293 Tl flux = acts in parental HEK cells, KCC2 counter-screen; shares compounds with Cl transport mod; HEK293 parental cells, thallium flux FluoZin2, ouabain; baseline-ratio fluorescence slope, 10–20 s after thallium; thallium flux rate (normalised fluorescence) at 10 µM; actives 46% (n = 3,700); AID 1716;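 active = thallium flux rate significantly above the same plate's solvent-only control wells, beyond their mean plus 3 SD; inconclusive = the two replicate wells gave conflicting results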
KCC2 retest ouab = confirmation of human KCC2 modulators with ouabain; actives 48% (n = 3,700); AID 1717; raw Tl+ flux slope (below DMSO = inhibition, above = activation) at 10 µM; shares compounds with Cl transport mod; HEK293-KCC2, thallium flux FluoZin2 fluorescence; bidirectional: low = inhibitor, high = activator;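 active = thallium flux slope beyond 3 SD from same-plate DMSO control mean in most replicates, usually higher, sometimes lower; inconclusive = repeat tests gave conflicting results; inactive = no significant difference from controls in most replicates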;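 note: slope of initial-normalized fluorescence between seconds 10 and 20 after thallium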
HEK293 Tl flux2 = acts in parental HEK cells, second KCC2 counter-screen; thallium flux slope at 10 µM; AID 1718; shares compounds with Cl transport mod; actives 33% (n = 3,700); HEK293 parental, thallium flux FluoZin-2 fluorescence slope;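 active = thallium flux slope above the same plate's solvent-control mean plus 3 SD in both duplicate wells; inconclusive = duplicate wells that disagreed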;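 note: run without ouabain in cells lacking the KCC2 cotransporter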
Hits are given with their value; n = inactive; u = inconclusive; x = no result shown. Hits are enriched below; roughly 4% of the tested compounds scored in any of these assays.

SMILES	ROMK mod	HSV replic up	Cl transport mod	Arbovirus anti	Measles CPE	KCC2 secondary	KCC2 bumet counter	KCC2 sec2	HEK293 Tl flux	KCC2 retest ouab	HEK293 Tl flux2
Cc1cc2oc(=O)cc(CN3CCOCC3)c2cc1C	n	n	6.9	n	n	n	n	0.026	n	n	n
CCSC1=N/C(=C\c2ccc(OC)cc2)C(=O)N1	x	n	n	n	n	x	x	x	x	x	x
CC(NC(=O)c1ccco1)C(=O)OCc1cccc(Cl)c1 (centres undefined)	n	n	6.15	n	n	n	n	n	n	n	n
S=c1nc2ccccc2c2nc(-c3ccccc3)[nH]n12	x	x	32.3	n	n	0.0301	0.0459	n	0.013	0.0413	0.0169
CCOC(=O)c1cc(C)n(Cc2cccc(OC)c2OC)c1C	n	n	x	n	n	n	n	n	n	n	n
O=C1c2ccccc2NC(c2ccc(Cl)cc2Cl)N1O (centres undefined)	x	u	3.84	n	n	n	0.0209	n	0.00946	n	n
COc1c(F)c(F)c(C(=O)Nc2ccc(N3CCN(Cc4ccccc4)CC3)cc2)c(F)c1F	n	n	n	n	n	x	x	x	x	x	x
Nc1nonc1C(=O)NCCN=Cc1cc(Cc2ccccc2)cc(Br)c1O	n	x	x	n	n	x	x	x	x	x	x
CCOc1ccc(N2CC(C(=O)Nc3c(C)n(C)n(-c4ccccc4)c3=O)CC2=O)cc1 (centres undefined)	n	n	-4.98	n	x	n	n	n	n	n	n
CN(CC(=O)N1CC(=O)N(CCc2ccccc2)C(=O)C1)S(=O)(=O)c1cccc2nsnc12	x	n	-4.02	n	n	n	0.00562	u	n	u	n
CCOc1ccccc1N1C(=O)c2ccc(C(=O)Nc3cccnc3)cc2C1=O	x	n	-4.6	n	n	n	n	n	n	n	n
Cn1c(=O)cc(SCC(=O)N2CCN(c3ccccn3)CC2)c2ccccc21	x	n	-3.53	n	n	n	n	n	n	0.0178	n
C=CCn1cnc2scc(-c3ccc(CC)cc3)c2c1=O	n	n	-4.12	n	n	n	n	n	n	n	n
Cc1cc(C)n(-c2nnc3c4ccccc4n(C)c3n2)n1	x	n	n	x	x	x	x	x	x	x	x
CCc1c(C)sc(NC(=O)c2cc(C3CC3)on2)c1C#N	x	n	3.7	n	n	n	0.012	n	0.011	n	0.012
CCNC(=S)NN=C1CCC(C(C)(C)C)CC1 (centres undefined)	n	x	3.31	n	n	n	0.00658	n	0.0092	n	n
CCOc1ccc(N2CC(C(=O)Nc3ccccc3OC)CC2=O)cc1 (centres undefined)	x	n	n	n	n	x	x	x	x	x	x
Cc1ccc(C)c(Cn2nnc3c(=O)[nH]c(C(=O)NCc4ccco4)nc32)c1	n	n	-5.7	n	n	n	n	0.023	0.0062	0.014	u
O=C(NC1CCCC1)C(c1ccncc1)N(CCCN1CCOCC1)C(=O)c1ccc(-c2ccccc2)[nH]1 (centres undefined)	n	n	n	n	x	x	x	x	x	x	x
COc1ccc(C(NC(=O)C2CCCCC2)c2c(O)ccc3ccccc23)cc1 (centres undefined)	n	n	n	n	n	x	x	x	x	x	x
CCN(CC)CC#CCOC(=O)C(O)(c1ccccc1)C1CCCCC1 (centres undefined)	x	n	n	n	n	n	n	n	n	n	n
CCCC(C)NC(=O)COc1ccc(S(=O)(=O)N2CCCC2)cc1 (centres undefined)	n	n	x	n	x	x	x	x	x	x	x
Nc1c(C(=O)c2ccccc2)sc2snc(SCC(=O)c3ccccc3)c12	x	x	x	n	n	n	n	n	n	n	n
O=C(CSc1nc2ccc(N3CCOCC3)cc2c(=O)n1CCc1ccccc1)NCC1CCCO1 (centres undefined)	n	n	6.7	n	x	n	0.016	n	0.009	n	0.013
COc1ccc(N2CCN(C(=O)CNS(=O)(=O)c3ccc(C)cc3)CC2)cc1	n	n	n	n	x	x	x	x	x	x	x
SMILES	ROMK mod	HSV replic up	Cl transport mod	Arbovirus anti	Measles CPE	KCC2 secondary	KCC2 bumet counter	KCC2 sec2	HEK293 Tl flux	KCC2 retest ouab	HEK293 Tl flux2
O/C(=C\c1ccc2ccccc2n1)c1ccc(O)cc1O	n	x	-5.1	n	x	0.0058	n	n	n	0.014	n
COc1cccc(CC(=O)Nc2nc(-c3cccnc3)cs2)c1	n	n	n	n	n	x	x	x	x	x	x
CN(C)c1ccc(-c2cc([C@H]3[C@@H]4C=CCC[C@@]4(C)C(=O)N3Cc3ccccc3)ccc2F)cc1	x	n	n	x	x	x	x	x	x	x	x
CC(NC(=O)c1ccc(F)cc1)C(=O)NC1=NCCS1 (centres undefined)	n	n	n	n	x	x	x	x	x	x	x
COc1ccc(C2=NOC(C(=O)Nc3cccnc3Cl)C2)cc1 (centres undefined)	x	n	n	n	x	x	x	x	x	x	x
CCn1c(CSc2nc3ccccc3n2C)nc2ccccc21	x	n	-4	n	n	u	n	0.022	u	0.014	n
N=C1C(c2nc(-c3ccc(Cl)cc3)cs2)=C(O)CN1NC(=O)c1ccc(O)cc1	x	n	n	x	x	x	x	x	x	x	x
O=C(CCOc1ccccc1F)N1CCN(c2ccccc2O)CC1	n	n	n	n	x	x	x	x	x	x	x
NC(=S)N/N=C/c1c(O)c(Br)cc2oc3c(c12)CCCC3	x	n	x	x	x	x	x	x	x	x	x
C=CCNC(=S)Nc1sc2c(c1C(N)=O)CCCC2	x	n	8.27	x	x	n	0.0143	n	0.0117	0.0282	0.0111
O=c1oc2ccccc2n1Cn1c(=O)oc2ccccc21	n	n	x	n	n	x	x	x	x	x	x
Cc1[nH]n(-c2ccccc2)c(=O)c1/C=N/N(c1ccccc1)c1ccccc1	n	n	68	n	x	u	0.11	0.072	0.063	0.088	0.061
Nn1c(Cc2cccc3ccccc23)nnc1SCC(=O)NC1CCS(=O)(=O)C1 (centres undefined)	x	n	5.7	n	n	n	n	n	n	n	n
Cc1ccc(N2CC(C(=O)N3CCc4ccccc4C3)CC2=O)cc1 (centres undefined)	x	n	x	n	n	n	n	n	n	n	n
COc1ccc(CCNC(=O)CCNS(=O)(=O)c2cccc(Cl)c2)cc1OC	n	n	n	n	x	x	x	x	x	x	x
CCOC(=O)c1sc2nc(Cc3ccc(Cl)cc3)[nH]c(=S)c2c1C	n	n	79.1	n	x	0.0248	0.119	0.0379	0.0522	0.0759	0.0262
O=C(CC(Nc1ccccc1)c1ccccc1)C1CC1 (centres undefined)	x	n	n	x	x	x	x	x	x	x	x
COc1ccc(CCNc2oc(COc3ccccc3)nc2C#N)cc1	n	x	x	n	n	n	n	n	u	u	n
O=C(CCCCC(=O)Nc1c(I)cc(I)c(C(=O)O)c1I)Nc1c(I)cc(I)c(C(=O)O)c1I	x	n	x	x	x	x	x	x	x	x	x
